# About 83,000 compounds went through this panel and 20% of them were active in at least one assay; those are over-represented in the sample as a whole.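 Activity criterion: percent growth below 10, measured after cells in 96-well plates were exposed to a single compound concentration for 48 hours.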 Active and inactive are the calls of the source.
# System: HL-60(TB) leukemia
# Assay: NCI-60 one-dose screen, 48 h (100 = growth as untreated, 0 = no growth, -100 = all killed)
# Conditions: 10 µM unless noted
row,SMILES,growth
1,CN(C)C=Nc1cc(Cl)ccc1Cl,102% (inactive)
2,CCCCNC(=O)Oc1ccc(/C(=C(\C)c2ccc(Cl)cc2)c2ccc(OCCN3CCCCC3)cc2)cc1,64.9% (inactive)
3,Cc1ccccc1C1CC(=O)c2ccccc2C1C (stereo not given),98.6% (inactive)
4,OC(c1cc(-c2cccc(Cl)c2)nc2ccccc12)C1CCCCN1 (stereo not given),-63.1% (active)
5,NC(N)=NS(=O)(=O)c1ccc(NC2=C(I)C(=O)c3ncccc3C2=O)cc1,99.2% (inactive)
6,Oc1c(CN2CCC(N3CCCCC3)CC2)cc(Cc2cc(CN3CCC(N4CCCCC4)CC3)c(O)c3ncccc23)c2cccnc12,-6.31% (active)
7,Oc1ccccc1-c1nnco1,96% (inactive)
8,O=C(CNC(=O)c1cccc2ccccc12)Nc1ccccc1Oc1ccc(O)cc1,-13.9% [5 µM] (active)
9,CC/C=C\C=C/C(=O)N/C=C/CC1Cc2cccc(O)c2C(=O)O1 (stereo not given),17.4% (inactive)
10,CCOc1cc(NC(=O)c2ccccc2)c(OCC)cc1N,109% (inactive)
11,CCOC(=O)c1c(C)nc2c(c1N)CC(=O)N2Cc1cc(OC)c(OC)c(OC)c1,18.8% (inactive)
12,Cc1nn(-c2ccccc2)c2c1N=c1s/c(=C\c3cn(-c4ccccc4)nc3-c3ccc(Cl)cc3)c(=O)n1C(C)N2 (stereo not given),78.5% (inactive)
13,O=C(CC(=O)c1cccc(Cl)c1)c1cccc(Cl)c1,4.17% (active)
14,O=C(CN1C(=O)/C(=C/c2ccc(Cl)cc2)SC1=S)NCCCN1CCOCC1,98.7% (inactive)
15,c1ccc2nc(N/N=C3\CCCCC3C3CCCCC3)ccc2c1 (stereo not given),-19.7% (active)
16,O=C(CN1C=NC2C(N3CCOCC3)=NC=NC21)c1ccc(Br)cc1 (stereo not given),102% (inactive)
17,CC1=NCC2NC(=O)NC(C)=C12 (stereo not given),109% (inactive)
18,Cc1cc(=O)n(C(=O)Nc2ccccc2Cl)c2cc(O)ccc12,107% (inactive)
19,CCCCCCOC(=O)CC1=C(C)/C(=C/c2[nH]c(-c3ccc[nH]3)cc2OC)N=C1C,-42.7% (active)
20,CN(C)CCOc1cccc(NC2=C(Cl)C(=O)C(Nc3cccc(OCCN(C)C)c3)=C(Cl)C2=O)c1,-51% (active)

row,SMILES,growth
1,CCCCN(CCCC)C(=N)c1ccnc2ccccc12,64.8% (inactive)
2,COc1ccc(CCN2COc3c([C@@H](C)CCC=C(C)C)ccc(C)c3C2)cc1OC,29.1% (inactive)
3,CC1CCN(CCCCCOc2ccc3oc4ccc(Cl)cc4c(=O)c3c2)CC1,39.6% (inactive)
4,CCNCCNc1cc(-c2ccc(C(F)(F)F)cc2)c(C#N)c2nc3ccccc3n12,-65.9% (active)
5,Ic1ccc(SSc2ccc(I)cc2)cc1,80.4% (inactive)
6,COc1cc(C2CC(c3ccc(Nc4nc(NCCO)nc(NCCO)n4)cc3)=NN2c2cc(Cl)cc(Cl)c2)cc(OC)c1OC (stereo not given),-5.04% (active)
7,O=C(/C(=C/c1ccc([N+](=O)[O-])cc1)c1ccccc1)c1ccccc1,16.9% (inactive)
8,CC(C)(C)c1ccc(OCCCCCCN2CCNCC2)cc1,15.2% (inactive)
9,COc1ccc(Cl)cc1NC(=O)c1c(NC(=O)C(F)(F)C(F)(F)F)sc2c1CCCCC2,12.4% (inactive)
10,O=C1c2ccc3c4c(ccc(c24)C(=O)N1CCCNCc1ccccc1)C(=O)N(CCCNCc1ccccc1)C3=O,-71.3% (active)
11,CSc1nc2c(c(=O)n1C)CN(Cc1ccccc1)C(=O)CN2,84.9% (inactive)
12,COc1cc(-c2nn(-c3cccc(NC(=O)CCN4CCN(C)CC4)c3)cc2-c2ccncc2)ccc1Cl,-24.5% (active)
13,CCOC(=O)c1sc(NC(=O)c2cc(OC)c(OC)c(OC)c2)nc1C,102% (inactive)
14,COc1ncc(-c2ccc3nc(N)n(-c4ccccc4C(F)(F)F)c(=O)c3c2)cc1S(=O)(=O)Nc1ccc(F)cc1F,19.9% (inactive)
15,Cc1ccc(/C=C/C(=O)c2ccc(NC(=O)CSc3nc4c([nH]3)c(=O)n(C)c(=O)n4C)cc2)c(C)c1,94.5% (inactive)
16,C(=C\c1cn(-c2ccccc2)nc1-c1ccccc1)/c1nnc(-c2c[nH]c3ccccc23)o1,98.1% (inactive)
17,CC(=O)c1cc2c(o1)C(=O)c1ccccc1C2=O,-36.5% (active)
18,C#CCn1c(C)cc(C)c(C#N)c1=O,101% (inactive)
19,CCOC(=O)c1cc(-c2ccccc2)nc(N)n1,101% (inactive)
20,CCOC(=O)CSc1nc2sc3c(c2c(=O)n1-c1ccccc1)CCCCC3,109% (inactive)

# Source: PubChem BioAssay (NCI)
